Experimental data: PubChem BioAssay AID463173 (ICCB-Longwood Screening Facility, Harvard Medical School, 2010)
The campaign covered roughly 52,000 compounds. About 4,300 (8.3%) were called active. The sample holds actives, similar compounds and a random draw of the others, so the mix is not that of the screen. Rule as the data show it: active = survival mostly below about 52% (no sharp cut-off); inactive = mostly above about 56%.

Tested on: DeltatarO mutant
Assay: S. aureus survival, RN4220 and DeltatarO strains – OD600, teichoic acid synthesis inhibitors, primary screen (AID 463173)
Settings: S. aureus RN4220 wild type/DeltatarO growth, OD600, 18 h, stronger effect = lower value, screened at 18.75 µg/mL (by protocol)

SMILES	survival
COc1ccc(C)cc1S(=O)(=O)Nc1cccc(-c2ccc(N3CCCC3)nn2)c1	78% (inactive)
Cc1ccc2c(c1)N(C(=O)N1CCC(C(=O)NCc3cccs3)CC1)CC(C)O2 (stereo not given)	91% (inactive)
CCS(=O)(=O)N1CCCc2cc(C(=O)Nc3cc([N+](=O)[O-])ccc3C)ccc21	42% (active)
COc1ccc(Cn2c(C(=O)O)c(CNCCc3cc(OC)ccc3OC)c3ccc(C)cc32)cc1	85% (inactive)
COc1cc(/C=C/c2nc(C#N)c(N3CCN(C)CC3)o2)cc(OC)c1OC	73% (inactive)
CSc1ccc(CNC(=O)c2ccc3c(c2)N(C)C(=O)C2CCCCN32)cc1 (stereo not given)	92% (inactive)
CN1CC2(C)CN(C(=O)c3ccccc3Cl)CC(C)(C1)C2	88% (inactive)
CCC(=O)Nc1ccccc1-c1nc2ccccc2n(C(CC)C(=O)Nc2cccc(C(C)=O)c2)c1=O (stereo not given)	91% (inactive)
COc1cccc(C(=O)Nc2ccc(-c3nc4ccc(C)cc4s3)cc2)c1OC	49% (inactive)
CN(c1ccc(C(=O)NCc2cccnc2)cc1)S(C)(=O)=O	73% (inactive)
COc1ccc(CNC(=O)c2ccc3c(c2)N(Cc2ccccc2C)C(=O)c2ccccc2S3=O)cc1 (stereo not given)	99% (inactive)
CCOc1ccccc1NC(=O)Cn1c(=O)n(-c2ccc(Cl)cc2)c(=O)c2oc3ccccc3c21	69% (inactive)
Cc1cc(C)cc(NC(=O)CSc2nc3ncccc3[nH]2)c1	76% (inactive)
Cc1cc(=O)[nH]c2nnc(SCc3ccc(Cl)cc3Cl)n12	123% (inactive)
COc1ccc(Nc2nc3c(S(=O)(=O)c4ccccc4)nnn3c3ccc(Cl)cc23)cc1OC	117% (inactive)
Cc1ccc(CSc2nc3c([nH]c4ccccc43)c(=O)n2C)cc1	94% (inactive)
Cc1ccc(NC(=O)C2CCCN(c3ncnc4onc(-c5ccc(F)cc5)c34)C2)c(Cl)c1 (stereo not given)	71% (inactive)
CCCCOC(=O)c1ccc(NC(=O)c2cc3c(=O)n4cccc(C)c4nc3s2)cc1	66% (inactive)
COc1ccc(C2CC(=O)Nc3c2c(C)nn3-c2nncc(-c3ccc(C)cc3)n2)c(OC)c1OC (stereo not given)	83% (inactive)
CCN(c1ccccc1)S(=O)(=O)c1ccc(NC(=O)c2cc(=O)c3ccc(C)c(C)c3o2)cc1	64% (inactive)
CCOc1cc(/C=C(\C#N)C(=O)Nc2ccc(C)cc2)ccc1OCc1cc(=O)n2nc(CC)sc2n1	68% (inactive)
CCOC(=O)c1cccc(NC(=O)C(CC(C)C)N2Cc3ccccc3C2=O)c1 (stereo not given)	128% (inactive)

SMILES	survival
CC(C)c1ccc(NC(=O)Nc2csc3c2CCCC3)cc1	13% (active)
O=C(CCn1cnnn1)Nc1ccc(F)cc1	72% (inactive)
O=S(=O)(NC1CCc2ccccc21)c1ccc(S(=O)(=O)N2CCCC2)cc1 (stereo not given)	82% (inactive)
Cc1ccc(Cl)cc1N1CCN(CCNC(=O)Nc2ccc(Cl)cc2)CC1	-4% (active)
O=S(=O)(c1ccccc1)c1nc(-c2ccc(F)cc2)oc1N1CCOCC1	90% (inactive)
COc1ccc(OC)c2sc(N3CCN(C(=O)C4CC4)CC3)nc12	-5% (active)
Cc1ccc(CNc2ccc(-c3nc(-c4ccncc4)no3)cc2[N+](=O)[O-])cc1	39% (active)
Cc1nn(C(C)C(=O)Nc2cccc(F)c2)c(=O)c2c1sc1ccccc12 (stereo not given)	108% (inactive)
Cc1ccc2c(c1)c(=O)c1ccccc1n2CCCC(=O)Nc1ccc(C)c(F)c1	105% (inactive)
CCc1ccc(CNc2ncc(-c3cccc(OC)c3)n2C)cc1	8% (active)
Cn1nnc2c(NCc3ccccc3)ncnc21	32% (active)
COc1ccc(OC)c(CNC(=O)Cn2ncc3c([nH]c4ccc(C)cc43)c2=O)c1	92% (inactive)
CCN1CCN(CCCNC(=O)c2ccc3c(c2)sc2nc(-c4ccc(OC)cc4)cn23)CC1	72% (inactive)
O=C(c1ccc2c(c1)OCCO2)N(Cc1cccnc1)c1nc2c(F)cc(F)cc2s1	88% (inactive)
CCOC(=O)CC(NC(=O)CCc1c(C)nc2c(-c3ccccc3)c(C)nn2c1C)c1ccc(C)cc1 (stereo not given)	63% (inactive)
COc1ccc(C(=O)Nc2ccc(C(=O)OCc3cc(=O)n4nc(C5CC5)sc4n3)cc2)cc1	-1% (active)
COc1ccc(NS(=O)(=O)c2ccc(N3CCCCS3(=O)=O)cc2)cc1Cl	71% (inactive)
Cc1ccc(NC(=O)CCCn2c(=O)c3cccn3c3ccccc32)c(C)c1	49% (inactive)
CN(C1CCCCC1)S(=O)(=O)c1ccc(F)c(C(=O)Nc2ccc(C(F)(F)F)cc2)c1	83% (inactive)
O=S(=O)(Nc1cccc(-c2ccc(N3CCOCC3)nn2)c1)c1ccccc1C(F)(F)F	89% (inactive)
CCCN1CCN(CC2=C(C(=O)OCC)C(c3cccc(OC)c3OC)NC(=O)N2)CC1 (stereo not given)	94% (inactive)
CCOc1cc(-c2ccc(OC(=O)c3ccc(OC)cc3)c(OC)c2)cc(=O)c2c(C)oc(C)c12	41% (active)

SMILES	survival
Cc1ccc(C2=NN(CC(=O)NCCCN(CC(C)C)CC(C)C)C(=O)CC2)cc1	83% (inactive)
COc1ccc(-c2noc(-c3ccc(N4CCOCC4)c([N+](=O)[O-])c3)n2)cc1	46% (inactive)
CCCCN(C)CCNC(=O)CN1C(=O)CSc2ccc(S(=O)(=O)N3CCCCC3)cc21	113% (inactive)
COC(=O)c1ccccc1NC(=O)CSc1nc(=O)cc(N)n1-c1ccccc1	38% (active)
CCC1CN(C(=O)NCc2ccc(C)cc2)c2cc(C)ccc2O1 (stereo not given)	54% (inactive)
O=C(NCc1ccc2c(c1)OCO2)c1ccc2c(c1)N(Cc1c(F)cccc1Cl)C(=O)c1ccccc1S2	86% (inactive)
COc1ccccc1NC(=O)c1sc2nc3c(cc2c1N)CN(Cc1ccccc1)CC3	101% (inactive)
COc1ccc(-c2noc(-c3ccc(NCCc4ccccc4)c([N+](=O)[O-])c3)n2)cc1	42% (active)
CC(=O)N1CCc2cc(C(=O)C[n+]3ccccc3)ccc21	91% (inactive)
Cc1ccc(NC(=O)N2CCN(c3cc(-c4noc(C)n4)ccc3C)CC2)c(F)c1	-5% (active)
CCC1CN(C(=O)NCc2ccccc2)c2cc(Cl)ccc2O1 (stereo not given)	46% (active)
O=C(NCCc1nc2ccccc2n1Cc1ccc(F)cc1)c1ccco1	47% (inactive)
Cc1cccc(NC(c2ccccc2C)c2ccc3ccc(C)nc3c2O)n1 (stereo not given)	0% (active)
CCn1c(CNC(=O)c2ccc(OC)cc2)nnc1SCC(=O)Nc1ccc(F)cc1	130% (inactive)
COc1ccc2[nH]c3c(c2c1)CCN(C(=O)c1cccc(Cl)c1)C3c1ccc(F)cc1 (stereo not given)	77% (inactive)
COCCn1c(COc2ccc(Cl)cc2)nnc1SCC(=O)OC	96% (inactive)
Cc1cc(Br)ccc1NC(=O)C1CCN(S(=O)(=O)c2cccc3nsnc23)CC1	115% (inactive)
COc1cccc(-c2nnn(CCc3nn[nH]n3)n2)c1	84% (inactive)
CC1CCN(C(=O)c2c(NC(=O)c3ccccc3F)sc3c2CCC(C(C)(C)C)C3)CC1 (stereo not given)	-4% (active)
COC(=O)CNC(=O)C1CCN(c2nc(C)cc(-c3ccccc3)n2)CC1	96% (inactive)
CCOc1ccc(/C=C/c2nc(C#N)c(N3CCN(CC)CC3)o2)cc1	70% (inactive)
